Shown are actives, neighbours in structure and some others; about 7.7% of the full set was active somewhere.
RE007 growth inh = qHTS Assay for Inhibitors of the HIV-1 protein Vpr; AID 651644, 2012; S. pombe RE007 Vpr strain, BacTiter-Glo ATP luminescence, 24 h; Potency, µM (top dose mostly 92.2 µM), most hits filed as inhibitors; hit rate 0.21% among 360,000; active = well fitted falling curve with a large enough effect; inconclusive = small, poorly fitted or top-dose-only effect; inactive = no such curve, though single readings can be large or run the other way; also: nearly all actives have a fitted effect of over 50% in size
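Fission yeast RE007 carrying one integrated HIV-1 vpr copy, seeded at OD 0.01 in PMG+AL medium with 23 nL pinned compound. Grown 24 h at 30 degrees; viability read by BacTiter-Glo luminescence after 5 min.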
FMDV inh = High Throughput Screening for Foot and Mouth Disease Virus Antivirals; AID 1159524, 2015; Potency, µM (highest dose often 57.9 µM), usual class: inhibitors; hit rate 1.2% among 410,000; FMDV antiviral cell-based qHTS; calls by dose curve; tested in HEK293T cells; also: read-out not given here; nearly all actives have a fitted effect of over 45% in size
Giardia FBPA inh = qHTS Assay for Inhibitors of Fructose-1,6-bisphosphate Aldolase from Giardia Lamblia. purified Giardia FBPA. AID 2451, 2010. A8B2U2. Potency, µM (top dose mostly 59.6 µM), actives largely listed as inhibitors. hit rate 0.71% among 290,000; also: nearly all actives have a fitted effect of over 55% in size
Target sequence (A8B2U2 whole entry, looked up): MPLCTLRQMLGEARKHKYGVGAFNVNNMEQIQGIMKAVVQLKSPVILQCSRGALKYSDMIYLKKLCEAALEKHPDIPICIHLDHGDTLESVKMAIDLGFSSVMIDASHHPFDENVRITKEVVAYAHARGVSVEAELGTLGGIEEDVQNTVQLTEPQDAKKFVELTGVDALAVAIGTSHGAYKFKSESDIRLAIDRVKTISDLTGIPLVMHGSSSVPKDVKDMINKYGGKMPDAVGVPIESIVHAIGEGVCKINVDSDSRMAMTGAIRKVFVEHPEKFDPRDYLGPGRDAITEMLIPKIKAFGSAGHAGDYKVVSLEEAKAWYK
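40 nM FBPA preincubated 10 min at RT with compound (up to 57.5 uM final), then substrate plus GAPDH/TPI/NAD/arsenate coupling and diaphorase/resazurin added. Fluorescence read after 20 min at RT, 525/598 nm.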
HCMV antiviral = qHTS Assay for inhibitors of the human cytomegalovirus (HCMV). HFF cells, HCMV-luciferase reporter, 72 h; stronger effect = lower value. activity change, negative = inhibition, % at 57.5 µM. hit rate 4.5% among 410,000; in the data active = activity change below about -60%; inconclusive = no clear call, values can overlap the other calls; inactive = above about -39%
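Screen run at 2 compound doses on HFFs infected with reporter HCMV, MOI 1 PFU/cell. Luciferase activity from cell lysates at 72 h post infection gave inhibition relative to buffer-only and Salinomycin wells.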
TbPYK inhibitor = qHTS of Trypanosoma Brucei Inhibitors. Potency, µM (series often up to 76.8 µM), actives largely listed as inhibitors. TbPYK enzyme, Kinase-Glo Plus ATP luminescence, 45 min. hit rate 0.12% among 410,000; also: nearly all actives have a fitted effect of over 50% in size
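Readout: single end-point luminescence (Kinase-Glo Plus, 10 min). Reaction conditions were TbPYK/substrate plus 130 uM ADP, 45 min at RT, pH 7.2 TEA buffer. No-enzyme wells served as controls, and data were normalized before concentration-response fitting.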
Sm TGR block = qHTS Assay for the Inhibitors of Schistosoma Mansoni Peroxiredoxins; Schistosoma mansoni thioredoxin glutathione reductase (TGR), Q962Y6; purified TGR, DTNB reduction, TNB absorbance 405 nm; Potency, µM (top dose mostly 114 µM), most hits filed as inhibitors; hit rate 3% among 360,000; AID 485364, 2010; also: nearly all actives have a fitted effect of over 60% in size
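First, TGR (20 nM dispensed) and NADPH were mixed with compound. Second, a 15 min room-temperature incubation followed. Third, further NADPH and then DTNB were added to start the reaction. Finally, TNB absorbance was monitored kinetically.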
A number is an active result; n = inactive; u = inconclusive; x = no result given; + = active, no number; [ ] = another dose, or the depositor's remark. Unless noted, calls follow the shape of the dose curve; as a rule, active = well fitted curve in the direction sought with a large enough effect; inconclusive = small, poorly fitted or top-dose-only effect, or another doubt; inactive = no such curve, though single readings can be large; an effect the other way counts as inactive or inconclusive.

SMILES | RE007 growth inh | FMDV inh | Giardia FBPA inh | HCMV antiviral | TbPYK inhibitor | Sm TGR block
COc1ccc(NC(=O)CC2C(=O)N(c3ccc(F)cc3)C(=O)N2Cc2cccnc2)cc1 (configuration not stated) | x | n | x | n | n | n
CC(=O)Nc1nonc1-c1nnc(SCc2ccccc2Cl)n1C | x | n | x | n | n | n
Cc1cc(Nc2ccccc2O)nc(C)n1 | x | n | x | n | n | n
O=c1nc2n(-c3ccccc3F)c3ccccc3cc-2c(=O)[nH]1 | x | n | x | n | n | n
CCCC(=O)Nc1ccc2nc(SCc3ccc(C)cc3)sc2c1 | x | n | x | n | n | n
CCN(CC)CCCN1C=C2C(=O)C(C)(OC(=O)CCc3ccccc3)C(=O)C=C2C=C1c1ccc(C#N)cc1 (configuration not stated) | n | n | u | x | n | 40µM
COc1cccc(C(=O)Oc2c(CN3CCOCC3)cc(Cl)c3cccnc23)c1 | n | u | n | -78.3 | n | n
CCN1CCN(C2=C(NS(=O)(=O)c3ccc(NC(C)=O)cc3)C(=O)c3ccccc3C2=O)CC1 | n | n | x | n | n | u
C[C@H]1CN([C@@H](C)CO)C(=O)c2cccc(NC(=O)C3CC3)c2O[C@H]1CN(C)Cc1ccc(C(F)(F)F)cc1 | n | n | x | -88 | n | x
C=C1C(=O)O[C@@H]2C[C@@H](C)[C@@H]3C4OC4C(=O)[C@@]3(C)[C@@H](O)[C@H]12 (some centres not stated) | n | u | n | -79 | n | 40µM
CC[C@H](C)[C@H](NC(=O)[C@@H](NC(=O)[C@@H](CC(=O)NO)Cc1ccccc1)[C@@H](C)CC)C(=O)O | x | x | n | x | x | x
COc1ccc(NC(=O)CSc2nc3c(c(=O)n2-c2ccccc2)SCC3)c(OC)c1 | n | n | n | n | n | 25µM
Cc1cc2c(c(=O)n1Cc1ccccn1)C(C(C)C)C(C#N)=C(N)O2 (configuration not stated) | n | n | n | n | n | n
COCCn1c(=O)c(-c2cccs2)nc2cnc(Oc3ccc(OC)cc3)nc21 | x | u | u | x | n | x
COc1cccc(/C=N/NC(=O)CSCC(=O)Nc2ccccc2)c1O | n | n | n | -93.1 | n | n
Cc1cc(S(=O)(=O)ON2C(=O)c3ccccc3C2=O)ccc1F | n | u | n | n | n | 0.79µM
O=C(c1ccc2nc(-c3ccco3)c(-c3ccco3)nc2c1)N1CCN(c2ncccn2)CC1 | n | n | x | n | n | 10µM
COc1cccc(-c2nn(C)c3sc(C(=O)NCc4cc(OC)ccc4OC)cc23)c1 | x | u | x | n | n | n
CCc1ccc(NC(=O)c2cc(S(=O)(=O)N3CCCC3)c[nH]2)cc1 | n | n | n | x | n | n
Cc1c(/C=N/Nc2nc3ccccc3[nH]2)c2ccccc2n1C | n | u | n | -96.0 | n | n
OC(c1ccc2c(c1)CN(Cc1cccn1-c1ncccn1)CCO2)C1CCCCC1 (configuration not stated) | x | n | x | x | x | x
CC(=O)N(O)[C@@H]1c2cc(C#N)ccc2OC(C)(C)[C@H]1O | x | n | n | x | x | x
COc1ccc(NC(=O)CC(C)S(=O)(=O)c2cc3c(cc2C)NC(=O)CO3)cc1OC (configuration not stated) | x | n | x | n | n | n
CCC(=O)N1[C@@H]2Cn3c(cccc3=O)[C@H]1[C@@H](C(=O)NC1CCCCC1)[C@@H]2CO | x | x | x | n | x | x
COc1coc(C(O)C[N+](=O)[O-])cc1=O (configuration not stated) | n | n | n | n | u | 50.1µM
SMILES | RE007 growth inh | FMDV inh | Giardia FBPA inh | HCMV antiviral | TbPYK inhibitor | Sm TGR block
CCCOc1ccc(C(=O)Nc2cc3c(cc2N2CCCCC2)n(C)c(=O)n3C)cc1 | x | n | x | n | n | n
Cc1ccc(S(=O)(=O)N2CCN(c3ccnc4cc(Cl)ccc34)CC2)cc1C | n | u | n | u | n | n
COc1cccc(OC)c1C(=O)Nc1ccc(-c2nc3ncccc3o2)cc1 | x | n | x | n | n | n
COCC(=O)Nc1cc(C(=O)N2CCN(c3ccc(Cl)cn3)CC2)c2c(c1)nc(C1CCC1)n2C | x | n | x | x | x | x
CC(C)c1ccc(OCC(=O)Nc2ccc(S(=O)(=O)Nc3ncccn3)cc2)cc1 | x | n | x | n | n | n
CCOC(=O)N1CCN(Cc2nc3cc(NC(=O)C(C)C)ccc3n2C(C)C)CC1 | x | n | x | u | n | n
Cc1cccc(N2C(=O)CC(Sc3nc(C)cc(C)n3)C2=O)c1 (configuration not stated) | n | n | n | n | n | n
Nc1ccc([As](=O)(O)O)cc1 | n | n | n | n | n | 35.5µM
COc1ccc(CNC(=O)CSc2nnc(C)c3c(C)n(-c4ccccc4)nc23)c(OC)c1 | x | u | x | -65 | n | n
CCC(=O)N1CC2(CN(C(=O)NC(C)C)C2)c2c(n(C)c3cc(OC)ccc23)[C@H]1CO | x | x | x | n | x | x
NC(N)=NS(=O)(=O)c1ccc(NC(=S)NC(=O)/C=C/c2ccccc2)cc1 | n | n | n | n | n | 89µM
Cc1cc(N(C)NC(=S)Nc2ccccc2)nc(C)n1 | n | n | n | -91 | n | n
COc1ccc(N=C2NC(=O)/C(=C/c3ccco3)S2)cc1 | n | n | n | -67.5 | n | 31.6µM
COC(=O)c1sc(N2C(=O)C(=O)/C(=C(/O)c3ccc(C)cc3)C2c2ccco2)nc1C (configuration not stated) | n | n | n | x | n | 7.08µM
CCCCCCCCC(c1nc2ccccc2[nH]1)N1CCN=C1c1cc2ccccc2[nH]1 (configuration not stated) | n | n | x | -103 | n | x
Cc1ccc(OCc2cc(=O)n3cc(C)sc3n2)c(C)c1 | x | n | x | -100.6 | n | n
CC(=O)c1ccc(Sc2ccccn2)c([N+](=O)[O-])c1 | n | n | n | n | n | n
CCS(=O)(=O)c1ncc(N(Cc2cccc(F)c2)Cc2ccco2)c(C(=O)Nc2ccccc2Cl)n1 | x | n | x | n | n | n
COC(=O)C1=C(C)N(Cc2ccc(C(F)(F)F)cc2)C(=NCc2ccccc2)NC1c1cccc(C(F)(F)F)c1 (configuration not stated) | x | x | x | -101.2 | x | x
O=C(COC(=O)C1CCN(S(=O)(=O)c2cc([N+](=O)[O-])ccc2Cl)CC1)Nc1ncc(Cl)cc1Cl | n | n | x | n | n | 39.8µM
CCN(CC)S(=O)(=O)c1ccc(NC(=O)c2ccc(N3CCCC3=O)cc2)cc1 | n | u | x | -76 | n | x
O=C(CCc1cccnc1)NCC1Cc2cccc(-c3ncccn3)c2O1 (configuration not stated) | x | n | x | x | x | x
Oc1cc(O)cc(/C=C/c2ccc(O)c(O)c2)c1 | n[18.4 µM] | u | u | n | u | 22.4µM
Cc1cn2c(=O)cc(COC(=O)C(C)Oc3ccccc3)nc2s1 (configuration not stated) | x | n | x | n | n | n
COc1cc(NS(=O)(=O)c2ccc(NC(=S)NC(=O)c3sc4ccccc4c3Cl)cc2)ncn1 | n | n | n | n | n | n
